Results: the supplement of paper PMC10849652
About 7,900 targets were measured; listed, in parts, are those with a hit and a random draw of the rest. About 0.6% of all pairs of compound and target were hits.

Columns and labels:
Test in all cases: log2 fold change, soluble protein after heating vs DMSO (PISA); higher = thermal stabilisation; K562 cells, 10 uM, 30 min; active = over 0.2 and 3.5 SD of the protein, either way, in both replicates (recomputed)
[1] = compound: NC(=O)Nc1cc(-c2cccc(F)c2)sc1C(=O)N[C@H]1CCCNC1
Summary of the method: (§1)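 K562 cells at 2×10^6 cells/mL were treated for 30 min with 10 μM compound, and aliquots were heated for 3 min over 48°C-58°C before pooling. Extraction used PBS with 0.5% NP-40 at 4°C, and soluble protein was the supernatant after 21,000xg for 90 min, measured by TMTpro 16plex LC-MS/MS with channel sums equalised. Thermal stability values, relative to control samples and from duplicates, are log2 fold changes.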

[2] = compound: NC(=O)c1cnc(N[C@@H]2CCCC[C@@H]2N)nc1Nc1cccc(-n2nccn2)c1
Summary of the method: as §1

[3] = compound: NC1(c2ccc(-c3nc4ccn5c(=O)[nH]nc5c4cc3-c3ccccc3)cc2)CCC1
Summary of the method: as §1

[4] = compound: NCC(=O)Nc1ccc(-n2nc(C(F)(F)F)cc2-c2ccc3c(ccc4ccccc43)c2)cc1
Summary of the method: as §1

entinostat = compound: Nc1ccccc1NC(=O)c1ccc(CNC(=O)OCc2cccnc2)cc1 [entinostat]
Summary of the method: as §1

vorinostat = compound: O=C(CCCCCCC(=O)Nc1ccccc1)NO [vorinostat]
Summary of the method: as §1

citarinostat = compound: O=C(CCCCCCNC(=O)c1cnc(N(c2ccccc2)c2ccccc2Cl)nc1)NO [citarinostat]
Summary of the method: as §1

silmitasertib = compound: O=C(O)c1ccc2c(c1)nc(Nc1cccc(Cl)c1)c1ccncc12 [silmitasertib]
Summary of the method: as §1

[5] = compound: O=C1NC(=O)C(c2cnc3ccccn23)=C1c1cn2c3c(cc(F)cc13)CN(C(=O)N1CCCCC1)CC2
Summary of the method: as §1

[6] = compound: c1cc(OCCN2CCCCC2)cc(-c2n[nH]c3ccc(-c4nnc[nH]4)cc23)c1
Summary of the method: as §1

entospletinib = compound: c1cn2cc(-c3ccc4cn[nH]c4c3)nc(Nc3ccc(N4CCOCC4)cc3)c2n1 [entospletinib]
Summary of the method: as §1

Measured: log2 fold change

MRPS35 (UniProt P82673)
inactive: [1] 0.035 | [2] -0.07 | [3] -0.082 | [4] 0.012 | entinostat -0.027 | vorinostat 0.088 | citarinostat -0.011 | silmitasertib -0.119 | [5] -0.033 | [6] -0.03 | entospletinib 0.036

MRPS6 (UniProt P82932)
inactive: [1] 0.023 | [2] 0.009 | [3] -0.133 | [4] 0.003 | entinostat 0.03 | vorinostat 0.108 | citarinostat 0.079 | silmitasertib -0.036 | [5] -0.042 | [6] -0.031 | entospletinib 0.046

NME2P1 (UniProt O60361)
UniProt O60361, sequence (O60361 whole entry, looked up): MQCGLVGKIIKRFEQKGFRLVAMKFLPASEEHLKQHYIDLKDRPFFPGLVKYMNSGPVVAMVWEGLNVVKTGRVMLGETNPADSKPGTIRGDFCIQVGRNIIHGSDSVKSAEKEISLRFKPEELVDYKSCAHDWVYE
inactive: [1] 0.07 | [2] -0.146 | [3] -0.124 | [4] -0.306 | entinostat -0.01 | vorinostat 0.036 | citarinostat -0.114 | silmitasertib 0.048 | [5] -0.011 | [6] -0.161 | entospletinib -0.571

MRPS33 (UniProt Q9Y291)
inactive: [1] 0.019 | [2] 0.02 | [3] -0.032 | [4] 0.046 | entinostat 0 | vorinostat 0.035 | citarinostat 0.039 | silmitasertib -0.066 | [5] 0.016 | [6] -0.052 | entospletinib 0.086

NDUFA7 (UniProt O95182)
UniProt O95182, sequence (O95182 whole entry, looked up): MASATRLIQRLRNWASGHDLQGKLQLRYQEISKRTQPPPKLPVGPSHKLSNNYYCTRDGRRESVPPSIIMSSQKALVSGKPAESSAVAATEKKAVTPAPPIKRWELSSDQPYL
inactive: [1] 0.019 | [2] 0.005 | [3] -0.108 | [4] -0.059 | entinostat 0 | vorinostat 0.012 | citarinostat 0.008 | silmitasertib -0.037 | [5] -0.047 | [6] -0.039 | entospletinib 0.027

NFATC3 (UniProt Q12968)
UniProt Q12968, sequence (Q12968 whole entry, looked up): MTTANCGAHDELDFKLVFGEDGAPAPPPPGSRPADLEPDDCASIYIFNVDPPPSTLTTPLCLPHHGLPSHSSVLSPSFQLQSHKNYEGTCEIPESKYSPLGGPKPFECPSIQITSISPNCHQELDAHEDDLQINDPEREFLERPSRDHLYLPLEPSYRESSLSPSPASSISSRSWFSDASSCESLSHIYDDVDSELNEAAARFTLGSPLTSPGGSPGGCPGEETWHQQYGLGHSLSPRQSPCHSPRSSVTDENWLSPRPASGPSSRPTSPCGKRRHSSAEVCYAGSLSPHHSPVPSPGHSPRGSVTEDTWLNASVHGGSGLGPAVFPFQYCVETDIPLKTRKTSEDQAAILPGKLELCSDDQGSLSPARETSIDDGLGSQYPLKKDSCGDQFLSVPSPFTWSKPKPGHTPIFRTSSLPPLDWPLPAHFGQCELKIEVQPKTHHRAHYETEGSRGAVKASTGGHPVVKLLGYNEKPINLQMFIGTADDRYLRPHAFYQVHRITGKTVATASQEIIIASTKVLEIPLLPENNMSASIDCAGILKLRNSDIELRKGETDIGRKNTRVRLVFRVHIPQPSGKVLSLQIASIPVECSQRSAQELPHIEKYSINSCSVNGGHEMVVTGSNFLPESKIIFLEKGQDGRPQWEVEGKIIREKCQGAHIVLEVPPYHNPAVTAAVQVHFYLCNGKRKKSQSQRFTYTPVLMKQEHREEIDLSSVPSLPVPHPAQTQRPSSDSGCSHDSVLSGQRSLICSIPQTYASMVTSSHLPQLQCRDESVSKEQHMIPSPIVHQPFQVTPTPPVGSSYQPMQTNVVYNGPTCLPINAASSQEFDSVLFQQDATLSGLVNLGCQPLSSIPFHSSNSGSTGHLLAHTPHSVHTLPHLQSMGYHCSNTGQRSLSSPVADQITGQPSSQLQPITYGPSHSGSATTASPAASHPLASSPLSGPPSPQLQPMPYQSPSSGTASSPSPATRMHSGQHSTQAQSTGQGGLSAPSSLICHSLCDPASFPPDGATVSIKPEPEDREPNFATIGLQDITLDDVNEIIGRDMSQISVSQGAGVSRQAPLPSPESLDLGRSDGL
inactive: [1] -0.15 | [2] -0.137 | [3] 0.034 | [4] 0.007 | entinostat 0.107 | vorinostat 0.045 | citarinostat -0.101 | silmitasertib 0.118 | [5] -0.267 | [6] -0.225 | entospletinib 0.153

NSDHL (UniProt Q15738)
UniProt Q15738, sequence (Q15738 whole entry, looked up): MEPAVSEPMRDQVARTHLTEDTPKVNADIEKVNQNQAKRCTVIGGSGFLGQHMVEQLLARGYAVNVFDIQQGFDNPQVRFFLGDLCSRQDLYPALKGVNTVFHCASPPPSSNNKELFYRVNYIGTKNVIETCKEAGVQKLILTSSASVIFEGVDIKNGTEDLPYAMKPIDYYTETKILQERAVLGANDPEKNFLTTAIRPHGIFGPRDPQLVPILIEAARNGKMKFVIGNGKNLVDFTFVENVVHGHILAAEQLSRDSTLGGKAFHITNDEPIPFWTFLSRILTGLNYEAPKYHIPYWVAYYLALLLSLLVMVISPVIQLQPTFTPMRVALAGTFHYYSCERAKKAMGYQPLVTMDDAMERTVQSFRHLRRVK
inactive: [1] -0.14 | [2] -0.061 | [3] 0.11 | [4] -0.033 | entinostat -0.018 | vorinostat -0.04 | citarinostat 0.023 | silmitasertib -0.023 | [5] -0.027 | [6] 0.02 | entospletinib -0.05

OSBP (UniProt P22059)
UniProt P22059, sequence (P22059 whole entry, looked up): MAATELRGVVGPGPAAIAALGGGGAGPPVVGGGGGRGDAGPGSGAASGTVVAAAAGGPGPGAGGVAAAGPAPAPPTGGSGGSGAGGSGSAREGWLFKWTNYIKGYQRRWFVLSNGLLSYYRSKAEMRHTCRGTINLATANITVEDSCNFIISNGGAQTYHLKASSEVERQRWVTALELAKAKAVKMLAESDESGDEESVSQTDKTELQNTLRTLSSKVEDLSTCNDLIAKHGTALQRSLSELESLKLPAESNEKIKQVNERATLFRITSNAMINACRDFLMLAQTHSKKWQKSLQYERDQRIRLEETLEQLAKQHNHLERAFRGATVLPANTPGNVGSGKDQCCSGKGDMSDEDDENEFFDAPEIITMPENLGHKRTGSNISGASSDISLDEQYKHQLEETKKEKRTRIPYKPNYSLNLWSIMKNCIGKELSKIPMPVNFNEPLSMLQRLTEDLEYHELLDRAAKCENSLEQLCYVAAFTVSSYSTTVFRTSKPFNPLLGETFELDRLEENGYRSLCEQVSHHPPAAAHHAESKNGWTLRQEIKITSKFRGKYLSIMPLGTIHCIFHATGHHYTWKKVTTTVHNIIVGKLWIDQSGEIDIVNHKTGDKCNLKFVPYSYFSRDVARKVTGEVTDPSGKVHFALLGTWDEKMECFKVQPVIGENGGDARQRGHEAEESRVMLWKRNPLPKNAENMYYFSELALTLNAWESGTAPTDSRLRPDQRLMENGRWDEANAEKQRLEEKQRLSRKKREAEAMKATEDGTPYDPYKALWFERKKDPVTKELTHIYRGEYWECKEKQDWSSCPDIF
inactive: [1] -0.007 | [2] 0.019 | [3] -0.17 | [4] -0.036 | entinostat 0.024 | vorinostat 0.013 | citarinostat 0.03 | silmitasertib 0.014 | [5] -0.131 | [6] -0.066 | entospletinib -0.013

NOB1 (UniProt Q9ULX3)
UniProt Q9ULX3, sequence (Q9ULX3 whole entry, looked up): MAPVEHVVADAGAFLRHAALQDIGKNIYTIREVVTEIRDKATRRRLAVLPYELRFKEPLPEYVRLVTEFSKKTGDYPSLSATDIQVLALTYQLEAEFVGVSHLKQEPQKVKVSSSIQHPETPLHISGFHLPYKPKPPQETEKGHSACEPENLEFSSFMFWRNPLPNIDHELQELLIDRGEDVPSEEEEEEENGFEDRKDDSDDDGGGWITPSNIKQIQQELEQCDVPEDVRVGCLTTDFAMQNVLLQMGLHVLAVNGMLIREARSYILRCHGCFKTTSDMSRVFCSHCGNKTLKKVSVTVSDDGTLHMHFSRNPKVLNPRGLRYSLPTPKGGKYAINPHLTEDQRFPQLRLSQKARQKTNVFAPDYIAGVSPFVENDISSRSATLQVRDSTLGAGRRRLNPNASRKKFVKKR
inactive: [1] -0.032 | [2] 0.002 | [3] -0.041 | [4] -0.021 | entinostat 0.047 | vorinostat 0.093 | citarinostat -0.003 | silmitasertib -0.096 | [5] 0.062 | [6] 0.038 | entospletinib -0.013

NNT (UniProt Q13423)
UniProt Q13423, sequence (Q13423 whole entry, looked up): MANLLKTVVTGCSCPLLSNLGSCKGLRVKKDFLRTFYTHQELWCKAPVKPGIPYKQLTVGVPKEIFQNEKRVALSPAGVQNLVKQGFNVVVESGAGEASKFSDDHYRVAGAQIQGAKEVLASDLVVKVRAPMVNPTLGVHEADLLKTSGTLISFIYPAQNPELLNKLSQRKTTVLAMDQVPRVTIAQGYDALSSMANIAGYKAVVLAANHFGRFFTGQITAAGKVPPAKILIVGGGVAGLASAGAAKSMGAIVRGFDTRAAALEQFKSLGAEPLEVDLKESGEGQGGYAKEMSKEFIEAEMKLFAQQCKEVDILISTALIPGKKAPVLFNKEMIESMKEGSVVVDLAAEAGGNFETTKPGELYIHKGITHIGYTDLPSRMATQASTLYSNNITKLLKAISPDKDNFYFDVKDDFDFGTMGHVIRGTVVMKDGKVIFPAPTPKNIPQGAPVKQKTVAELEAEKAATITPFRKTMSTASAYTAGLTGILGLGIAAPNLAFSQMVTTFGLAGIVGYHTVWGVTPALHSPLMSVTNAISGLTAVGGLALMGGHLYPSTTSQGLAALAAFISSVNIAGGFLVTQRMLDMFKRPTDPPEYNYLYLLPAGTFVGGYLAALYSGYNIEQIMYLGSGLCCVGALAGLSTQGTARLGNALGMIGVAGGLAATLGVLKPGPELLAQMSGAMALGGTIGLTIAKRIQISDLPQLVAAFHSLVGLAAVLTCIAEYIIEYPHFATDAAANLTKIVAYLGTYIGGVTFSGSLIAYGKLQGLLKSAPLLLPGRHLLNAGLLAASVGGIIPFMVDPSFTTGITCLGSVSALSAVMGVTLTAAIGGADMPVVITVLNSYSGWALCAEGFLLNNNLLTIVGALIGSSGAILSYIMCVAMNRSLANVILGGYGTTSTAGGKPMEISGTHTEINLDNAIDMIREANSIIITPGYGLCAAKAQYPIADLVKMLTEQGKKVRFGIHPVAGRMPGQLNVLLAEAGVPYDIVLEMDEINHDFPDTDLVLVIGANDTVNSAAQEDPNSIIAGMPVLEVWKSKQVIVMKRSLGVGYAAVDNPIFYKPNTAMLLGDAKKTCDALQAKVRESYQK
inactive: [1] -0.007 | [2] -0.037 | [3] -0.062 | [4] -0.029 | entinostat 0.006 | vorinostat 0.025 | citarinostat 0.018 | silmitasertib -0.027 | [5] -0.041 | [6] 0.024 | entospletinib -0.042

NACC1 (UniProt Q96RE7)
UniProt Q96RE7, sequence (Q96RE7 whole entry, looked up): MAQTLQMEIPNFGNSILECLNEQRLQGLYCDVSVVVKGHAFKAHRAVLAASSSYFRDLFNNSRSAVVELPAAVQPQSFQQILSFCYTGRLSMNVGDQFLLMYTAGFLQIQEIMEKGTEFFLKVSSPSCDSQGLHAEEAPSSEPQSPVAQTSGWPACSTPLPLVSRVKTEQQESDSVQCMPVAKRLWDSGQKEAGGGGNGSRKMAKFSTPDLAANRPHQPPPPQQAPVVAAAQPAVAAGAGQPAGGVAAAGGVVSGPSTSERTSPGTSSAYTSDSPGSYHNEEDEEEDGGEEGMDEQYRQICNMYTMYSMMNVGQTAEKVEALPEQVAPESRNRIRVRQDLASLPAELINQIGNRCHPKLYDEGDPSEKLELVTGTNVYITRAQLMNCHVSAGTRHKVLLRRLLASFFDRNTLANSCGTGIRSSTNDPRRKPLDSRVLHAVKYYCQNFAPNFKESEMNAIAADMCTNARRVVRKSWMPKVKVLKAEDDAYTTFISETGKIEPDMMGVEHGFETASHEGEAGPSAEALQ
inactive: [1] 0.099 | [2] -0.082 | [3] -0.173 | [4] -0.075 | entinostat 0.062 | vorinostat 0.148 | citarinostat 0.235 | silmitasertib -0.027 | [5] -0.257 | [6] -0.057 | entospletinib -0.019

MORF4L2 (UniProt Q15014)
UniProt Q15014, sequence (Q15014 whole entry, looked up): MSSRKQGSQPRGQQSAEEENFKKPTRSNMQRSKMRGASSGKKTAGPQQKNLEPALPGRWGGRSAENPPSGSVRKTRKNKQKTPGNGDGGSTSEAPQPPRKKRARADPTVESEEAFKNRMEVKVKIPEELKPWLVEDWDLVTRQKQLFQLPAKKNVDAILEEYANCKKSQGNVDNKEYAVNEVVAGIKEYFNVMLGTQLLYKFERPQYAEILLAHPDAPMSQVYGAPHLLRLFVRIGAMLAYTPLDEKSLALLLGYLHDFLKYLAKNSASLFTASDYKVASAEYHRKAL
inactive: [1] 0.021 | [2] 0.047 | [3] 0.123 | [4] 0.027 | entinostat -0.066 | vorinostat 0.04 | citarinostat -0.044 | silmitasertib 0.087 | [5] 0.04 | [6] -0.121 | entospletinib -0.038

MTOR (UniProt P42345)
inactive: [1] -0.016 | [2] -0.102 | [4] -0.111 | entinostat 0.042 | vorinostat 0.049 | citarinostat 0.035 | silmitasertib 0.102 | [5] -0.065 | [6] -0.004 | entospletinib -0.012
active: [3] -0.315

NUP98 (UniProt P52948)
inactive: [1] 0.018 | [2] -0.086 | [3] -0.025 | [4] -0.076 | entinostat 0 | vorinostat 0.052 | citarinostat 0.028 | silmitasertib 0.072 | [5] 0.001 | [6] -0.073 | entospletinib 0.003
